Drawing on PubChem BioAssay (NCI), this text covers growth inhibition for 17 compounds.

Where “and” joins values, the source holds several entries; their conditions need not be identical. Equal values may be shown once. About 79,000 compounds went through this panel and 15% of them were active in at least one assay; those are over-represented in the sample as a whole. Values without a mark were called inactive. No stated cut-off is given here; in the data, active means growth inhibition above about 70%; inactive means the rest.

A short description of this assay: NCI Yeast Anticancer Drug Screen. Data for the bub3 strain (AID 167). To be noted: S. cerevisiae bub3 mutant strain, hits give high values; at 50.0 µM unless noted. A digest of the protocol: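 Compounds were applied to a genetically altered yeast strain carrying a cell-cycle control defect. Growth inhibition was scored against vehicle-treated controls.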
As to `Cc1ccc2c(c1)C(C)(C)C(C)(C)C2(C)C`, the growth inhibition was 3.8%.
In the case of `CCOc1ccccc1Nc1ccc(N)cc1S(=O)(=O)O`, the growth inhibition is 1.35%.
As for `CC(C)COC(=O)C(CC(C)C)NC(=O)C(C)O` (configuration not stated), the growth inhibition is -14.7%.
Consider `CC(C)CC1N=C(NN=C(CCl)CCl)OP1(=O)NCCCCCCNP1(=O)OC(NN=C(CCl)CCl)=NC1CC(C)C` (configuration not stated), for which the growth inhibition was 24.8%.
To `CCOC(=O)Cc1ccc2ccccc2c1` belongs 8.05%; to `Cc1cc2c(cc1Cl)SC(NNC1=NCCN1)=NS2(=O)=O`, -17.9%; to `CC1=C(C(=O)Nc2ccccc2)C(c2ccc3c(c2)OCO3)C(C(=O)Nc2ccccc2)=C(C)N1`, 38.5%.
The figure for `O=C(CC(=O)c1cc(Cl)ccc1O)c1ccc2ccccc2n1` is -2.85%; for `COc1cc(/C=C/C(=O)c2c(=O)o[nH][n+]2-c2ccccc2)ccc1[O-]` it is -1.85%.
To `O=C(/C=C/c1ccccc1)c1ccccc1` belongs 21.7% and 1.7%; to `O=C(O)c1ccccc1Br`, -17.4%.
Take `Clc1nc(NCCc2ccccc2)c2ncn(-c3ccccc3)c2n1`: the growth inhibition was 68.2%.
For `Cc1ccc(C(=O)O)cc1`, the growth inhibition is 8.85%.
For the compound `CC(=O)Nc1ccc(NC(=O)NCCCCCCNC(=O)Nc2ccc(NC(C)=O)cc2)cc1`, the growth inhibition is -1.7%.
To `Cc1nc2ccccc2c2ccc([N+](=O)[O-])cc12` belongs -4.6%; to `C[N+]1(C)CCc2cc(O)c(O)cc2C1Cc1ccc(O)c(O)c1` (configuration not stated), -36.8%; to `O=c1[nH]c(=O)c2nc3c(=O)[nH]c(=O)[nH]c3nc2[nH]1`, 2.65%.
